A short description of assay [1]: ATG_XTT_Cytotoxicity: Cytotoxicity Assessment in the Attagene TRANS-FACTORIAL HepG2 Assay (AID 2283584).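 On AC50: XTT signal for cell number as viability in transfected HepG2 cells; cells exposed to compound for 24 h before reading; active means loss of viability signal versus DMSO baseline.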 The gist of the method:
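Transfect HepG2 with GAL4-UAS reporter units, dose compound, incubate 24 h, then measure viable cell number by XTT. Fit concentration response against DMSO baseline.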

Assay [2] in a line: TOX21_p53_BLA_p2_viability: Viability Assessment in the Tox21 HCT-116 p53 Agonism Beta-lactamase Assay, Phase 2 (AID 2283591).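 Further: compound exposure lasted 16 h at 37 °C; actives lower the ATP signal meaning cytotoxicity.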 In outline:
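Cytotoxicity readout: CellTiter-Glo ATP luminescence, 30 min at room temperature, after the beta-lactamase read. Cells were HCT116 exposed 16 h at 37C to compounds pin-transferred at 217-fold dilution from DMSO stocks.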

Structures are written as SMILES. Records with an inconclusive call do not appear. Calls of active or inactive are those of the source. How the source made its calls: active means hit-call score of the fitted dose curve at least 0.9, where 1 is the maximum; inconclusive means response in the unintended direction; inactive means score below 0.9.

Here are results for 45 molecules from PubChem BioAssay (EPA / NIEHS).

Take `c1ccc2[nH]ccc2c1`: the result in assay [1] was inactive. Regarding `CCCCCC(CO)CCC` (configuration not stated), in assay [1], the result was inactive. Turning to `Nc1nc2ccc([N+](=O)[O-])cc2s1`, the call in assay [1] was inactive.

As to `C=C(C)C(=O)OCc1ccccc1`, in assay [1], the call was inactive.

Regarding `CCCc1ccccc1O`, in assay [1], the outcome was inactive. For the molecule `Clc1ccc2c(c1)C(N1CCNCC1)=Nc1ccccc1O2`, the AC50 in assay [1] is 41.8 µM (active). Take `C=O`: the result in assay [1] was inactive. With `CCCCCCCCCCCCOCCO`, the molecule was classed as inactive in assay [1]. Still for that read-out and setting: the same measure for `COc1ccc(O)cc1`: “inactive”; for `CCCCCCCCCCCCN(CCCCCCCCCCCC)CCCCCCCCCCCC`: “inactive”.

`Clc1ccc(Cl)c(Cl)c1Cl`: the molecule was called inactive in assay [1].

On to `CC(CCO)CCCC(C)(C)O` (configuration not stated), for which the molecule was called inactive in assay [1]. For the molecule `CC(C)=CCCC(C)CC=O` (configuration not stated), in assay [1], the molecule was classed as inactive. Consider `C=C(C)C(=O)OCCOC(=O)CC(C)=O`, for which, in assay [1], the call was inactive. Regarding `CCCCCCCCC=O`, the molecule was classed as inactive in assay [1]. In the case of `CO[Si](CCCn1c(=O)n(CCC[Si](OC)(OC)OC)c(=O)n(CCC[Si](OC)(OC)OC)c1=O)(OC)OC`, the outcome in assay [1] was inactive. On to `CN(C)c1ccc(O)c2c1C[C@H]1C[C@H]3[C@H](N(C)C)C(=O)C(C(N)=O)=C(O)[C@@]3(O)C(=O)C1=C2O`, for which the molecule was classed as inactive in assay [1]. Turning to `C=COCCOCCOCCOC=C`, the outcome in assay [1] was inactive. Still for that read-out and setting: the value for `COc1cc(C(C)(C)C)c(O)c(C(C)(C)C)c1` was “inactive”. For the molecule `COc1ccc(Cl)cc1C`, the molecule was classed as inactive in assay [1]. For `COc1ccnc(CS(=O)c2nc3cc(OC(F)F)ccc3[nH]2)c1OC` (configuration not stated), in assay [1], the molecule was called inactive. Still for that read-out and setting: the value for `CC(CCO)CCc1ccccc1` (configuration not stated) was “inactive”. On to `C=CC[N+](C)(C)CC=C`, for which, in assay [1], the molecule was classed as inactive. For `CC(C=O)Cc1ccc(C(C)C)cc1` (configuration not stated), in assay [1], the molecule was called inactive. Consider `C=C[Si](OCC)(OCC)OCC`, for which, in assay [1], the call was inactive. The same measure, in the same setting: the value for `CCC(=O)/C=C/C1C(C)=CCCC1(C)C` (configuration not stated) was “inactive”; that for `CCCCN` was “inactive”. On the same count and under the same terms, the value for `Cc1c(Cl)c(=O)oc2cc(O)ccc12` was “inactive”; that for `CCCC(=O)OCCC(C)CCC=C(C)C` (configuration not stated) was “inactive”.

As for `c1ccc2sc(SN(C3CCCCC3)C3CCCCC3)nc2c1`, in assay [1], the call was inactive. On to `C=CC(C)(O)CCC=C(C)CCC=C(C)C` (configuration not stated), for which the result in assay [1] was inactive. The same measure, in the same setting: the value for `Cc1ccc2sc3cccc(C)c3c2c1` was “inactive”; that for `O=CCCc1ccccc1` was “inactive”; that for `C=CC(C)(C)O` was “inactive”. On the same count and under the same terms, the value for `O=C1CCCCCCCCCCOCCCCO1` was “inactive”; that for `OCCN1CCNCC1` was “inactive”. On to `COC(C(=O)O)c1ccccc1` (configuration not stated), for which, in assay [1], the call was inactive. Same read-out and setting: the same measure for `Cc1cccc(C)c1C`: “inactive”; for `COC(=O)C1=C(C)NC(C)=C(C(=O)OCCN(C)Cc2ccccc2)C1c1cccc([N+](=O)[O-])c1` (configuration not stated): “inactive”.

For the molecule `CC1=CCC2C(C1)C2(C)C` (configuration not stated), the molecule was called inactive in assay [1]. Take `Nc1cc([N+](=O)[O-])ccc1Cl`: the outcome in assay [1] was inactive. Still for that read-out and setting: the value for `CN1Cc2c(N)cccc2C(c2ccccc2)C1` (configuration not stated) was “inactive”; that for `CC1COc2ccccc2N1C(=O)C(Cl)Cl` (configuration not stated) was “inactive”.

As to `Cc1ccccc1C=O`, the outcome in assay [1] and in assay [2] was inactive. Turning to `CCCC(=O)C(C)=O`, the outcome in assay [1] and in assay [2] was inactive.

The AC50 is the concentration giving half of the maximal activity seen.
